One assay deals with AMP-activated protein kinase, AMPK (Homo sapiens) (UniProt P54646+O43741+P54619+Q9UGJ0+Q9Y478+Q13131+Q9UGI9). The experiment in a line: AMP-dependent Kinase enzyme assay. An in vitro enzyme assay that detects ADP turnover that is directly proportional to AMPK activity. This uses naive AMPK that is activated during the assay with MK-8722. The class given is functional. More on the design: scale not given: direction of the effect not stated beside the values. The conditions noted are these: 30 µM.
Chain of Sialic acid-binding Ig-like lectin 9 (Homo sapiens) (Q9Y336 whole entry): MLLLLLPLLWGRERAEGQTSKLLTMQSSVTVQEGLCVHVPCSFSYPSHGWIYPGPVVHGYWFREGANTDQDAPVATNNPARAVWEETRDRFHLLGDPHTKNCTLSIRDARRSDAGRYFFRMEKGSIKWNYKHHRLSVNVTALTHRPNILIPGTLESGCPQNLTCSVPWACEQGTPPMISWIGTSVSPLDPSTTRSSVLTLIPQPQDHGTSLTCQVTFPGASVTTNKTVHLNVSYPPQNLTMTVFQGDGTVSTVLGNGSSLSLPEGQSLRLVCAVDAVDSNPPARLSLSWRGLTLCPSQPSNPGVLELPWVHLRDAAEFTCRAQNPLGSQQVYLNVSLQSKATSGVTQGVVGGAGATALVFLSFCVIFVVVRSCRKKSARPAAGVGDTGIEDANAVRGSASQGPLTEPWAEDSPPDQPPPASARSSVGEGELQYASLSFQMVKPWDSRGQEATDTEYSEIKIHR
Take `Cc1nc(CO[C@@H]2CN(Cc3cnn(C)c3)[C@@H]3COC[C@@H]32)cs1`: the Percent Effect came out at 1.23%.
Consider `CC(=O)N1CCN(Cc2csc(-c3cnn(C)c3)n2)CC1`, for which the Percent Effect was -1.26%.
Consider `CC1CN(CC(=O)Nc2nncs2)CCN1c1nccs1` (stereo not drawn), for which the Percent Effect was -4.77%.
For the compound `CC(OCC1CC1)C(=O)N1CCCN(Cc2cnn(C)c2)CC1` (stereo not drawn), the Percent Effect was -0.358%.
Consider `O=S(=O)(CCNCc1cccc2c1OCCO2)N1CCOCC1`, for which the Percent Effect was -8.76%.
Take `Cc1ccccc1[C@@H]1CN(C(=O)c2ccc3[nH]nnc3c2)C[C@H]1C(=O)O`: the Percent Effect worked out at 4.06%.
For `CC1CCN(C(CNC(=O)CCn2cccn2)c2cccs2)CC1` (stereo not drawn), the Percent Effect is -0.997%.
For `Cc1ccc(NC2CCN(C(=O)COCC(F)(F)F)CC2)nn1`, the Percent Effect was -2.75%.
Regarding `Cn1cc(CN2CCCC3(CCN(c4nncs4)C3)C2)cn1` (stereo not drawn), the Percent Effect is 2.26%.
On to `Cc1nc(Cn2nc(C3CCNCC3)n(Cc3ccccc3)c2=O)no1`, for which the Percent Effect was 0.118%.
The same measure, in the same setting: next, `CC(C)(C)c1cnc(CN2CCC(c3ccnn3CCO)CC2)o1`: 7.52%; `Cc1nc(COC[C@@H]2CC[C@H]3[C@H](CCN3c3ncccn3)O2)cs1`: -0.411%.
The same measure, in the same setting: next, `CC(=O)N(Cc1ncc(C)o1)C1CCN(Cc2noc(C)n2)C1` (stereo not drawn): -5.5%; `Cc1cc(CN(C)C2CCCN(Cc3noc(C4CC4)n3)C2)no1` (stereo not drawn): -10.8%; `COCC1CN(C(=O)C2=CCCCC2)Cc2cnn(CC3CC3)c21` (stereo not drawn): 2.96%.
Regarding `CC(=O)N1CCCN(C(=O)NCCc2ccc(Cl)s2)CC1`, the Percent Effect was determined as 2.05%.
With `CCc1nnc(CN(C)c2nc(C3CCCC3)nc3c2cnn3C)o1`, the Percent Effect was found to be 7.51%.
Take `COc1ccc(-c2cc(C3CCCCCN3S(=O)(=O)N(C)C)on2)cc1` (stereo not drawn): the Percent Effect amounted to 6.56%.
The same measure, in the same setting: the same measure for `O=C(N[C@@H]1CN(Cc2ccccc2)C[C@@H]2CCCO[C@@H]21)C1CC1`: 0.707%; for `CS(=O)(=O)NCCCNC(=O)c1cccnc1O`: -3.83%.
The same measure, in the same setting: next, `Fc1ccc(CNCC2OCCc3cn(CC4CC4)nc32)cc1` (stereo not drawn): 12.4%.
As for `O=C(c1cccnc1-n1cncn1)N1CCN(CC2CC2)CC1`, the Percent Effect was -2.56%.
Same read-out and setting: the same measure for `COc1ccccc1OC1(C(=O)O)CCN(c2nccnc2C)CC1`: -1.61%; for `Cc1csc(CNC(=O)NCCc2ccc3c(c2)OCCO3)n1`: -2.69%; for `CCOCC(O)CN1CCN(C(=O)CC(C)(C)C)CC1` (stereo not drawn): -10.6%.
`CN1C(=O)C(c2cccnc2)CC12CCN(C(=O)c1cccn1C)CC2` (stereo not drawn): the Percent Effect was -0.439%.
For `Cc1ccc(S(=O)(=O)N2C[C@H]3C[C@H](NC(=O)c4ccn(C)n4)[C@H]3C2)cc1`, the Percent Effect is -0.91%.
As for `CN(Cc1ccc(F)cc1)C(=O)NCc1nnc2n1CCCCC2`, the Percent Effect was -3.69%.
With `O=C(Nc1cc(C(F)(F)F)c[nH]c1=O)N1CCCSCC1`, the Percent Effect is 1.88%.
The same measure, in the same setting: next, `c1cc(CN2CCN(Cc3cscn3)CC2)cs1`: 3.68%; `Cc1noc([C@@H]2C[C@H]3OCC[C@H]3N(S(=O)(=O)c3cccnc3)C2)n1`: -6.86%.
Take `CCn1cnnc1C1CCN(C(=O)c2ccccc2OC)CC1`: the Percent Effect stood at 12.8%.
Regarding `O=C(c1ccccc1-c1ccccc1)N1CCOC2(CNCCOC2)C1` (stereo not drawn), the Percent Effect was -0.846%.
Consider `COc1ccc(C(=O)N(C)Cc2cccc(C#N)c2)c(OC)c1OC`, for which the Percent Effect was -1.05%.
Consider `CNC(=O)[C@@]12CCCN(c3ncccn3)[C@@H]1CN(C(=O)NC(C)C)C2`, for which the Percent Effect was determined as 3.44%.
On the same count and under the same terms, the same measure for `O=C1CC(NCc2ccncc2)CN1Cc1cccc(F)c1` (stereo not drawn): -0.958%.
With `CS(=O)(=O)NC[C@@H]1OC[C@H]2CN(C(=O)c3ccc[nH]3)CC[C@H]21`, the Percent Effect amounted to 4.44%.
`Cc1nccn1C1CCCN(C(=O)c2cc3ccccc3[nH]2)C1` (stereo not drawn): the Percent Effect was -10.1%.
For `CS(=O)(=O)N1CCC(O)(Cn2c(C3CC3)nc3ccccc3c2=O)CC1`, the Percent Effect is 8%.

A further assay addresses Sialic acid-binding Ig-like lectin 9 (Homo sapiens) (UniProt Q9Y336). As to the kind of experiment: Hs-Siglec9 ALPHAscreen SOP 20170721. The arrangement: scale not given: direction of the effect not stated beside the values. As to conditions: 10 µM. On the technique in general: In Alpha technology, singlet oxygen from a donor bead excites a nearby acceptor bead.
For the compound `Cc1nc(CO[C@@H]2CN(Cc3cnn(C)c3)[C@@H]3COC[C@@H]32)cs1`, the Percent Effect was determined as 4.76%.
The same measure, in the same setting: next, `CC(=O)N1CCN(Cc2csc(-c3cnn(C)c3)n2)CC1`: 6.08%.
Still for that read-out and setting: next, `CC1CN(CC(=O)Nc2nncs2)CCN1c1nccs1` (stereo not drawn): -8.19%.
For the compound `CC(OCC1CC1)C(=O)N1CCCN(Cc2cnn(C)c2)CC1` (stereo not drawn), the Percent Effect was -2.42%.
As to `O=S(=O)(CCNCc1cccc2c1OCCO2)N1CCOCC1`, the Percent Effect was determined as 1%.
Still for that read-out and setting: the same measure for `Cc1ccccc1[C@@H]1CN(C(=O)c2ccc3[nH]nnc3c2)C[C@H]1C(=O)O`: 1.72%.
As for `CC1CCN(C(CNC(=O)CCn2cccn2)c2cccs2)CC1` (stereo not drawn), the Percent Effect was found to be 10.3%.
As for `Cc1ccc(NC2CCN(C(=O)COCC(F)(F)F)CC2)nn1`, the Percent Effect turned out to be 3.15%.
The same measure, in the same setting: next, `Cn1cc(CN2CCCC3(CCN(c4nncs4)C3)C2)cn1` (stereo not drawn): -4.09%; `Cc1nc(Cn2nc(C3CCNCC3)n(Cc3ccccc3)c2=O)no1`: 2.54%.
The same measure, in the same setting: the same measure for `CC(C)(C)c1cnc(CN2CCC(c3ccnn3CCO)CC2)o1`: 9.51%; for `Cc1nc(COC[C@@H]2CC[C@H]3[C@H](CCN3c3ncccn3)O2)cs1`: 3.43%.
In the case of `CC(=O)N(Cc1ncc(C)o1)C1CCN(Cc2noc(C)n2)C1` (stereo not drawn), the Percent Effect was -2.16%.
Still for that read-out and setting: the same measure for `Cc1cc(CN(C)C2CCCN(Cc3noc(C4CC4)n3)C2)no1` (stereo not drawn): -8.06%; for `COCC1CN(C(=O)C2=CCCCC2)Cc2cnn(CC3CC3)c21` (stereo not drawn): 2.46%; for `CC(=O)N1CCCN(C(=O)NCCc2ccc(Cl)s2)CC1`: 0.11%.
Regarding `CCc1nnc(CN(C)c2nc(C3CCCC3)nc3c2cnn3C)o1`, the Percent Effect is 2.48%.
In the case of `COc1ccc(-c2cc(C3CCCCCN3S(=O)(=O)N(C)C)on2)cc1` (stereo not drawn), the Percent Effect was -4.82%.
Still for that read-out and setting: next, `O=C(N[C@@H]1CN(Cc2ccccc2)C[C@@H]2CCCO[C@@H]21)C1CC1`: 7.92%.
Regarding `CS(=O)(=O)NCCCNC(=O)c1cccnc1O`, the Percent Effect is -4.12%.
Same read-out and setting: next, `Fc1ccc(CNCC2OCCc3cn(CC4CC4)nc32)cc1` (stereo not drawn): 6.39%; `O=C(c1cccnc1-n1cncn1)N1CCN(CC2CC2)CC1`: 20.3%.
Take `COc1ccccc1OC1(C(=O)O)CCN(c2nccnc2C)CC1`: the Percent Effect is 9.27%.
On the same count and under the same terms, next, `Cc1csc(CNC(=O)NCCc2ccc3c(c2)OCCO3)n1`: -16.2%; `CCOCC(O)CN1CCN(C(=O)CC(C)(C)C)CC1` (stereo not drawn): 5.4%.
Still for that read-out and setting: next, `CN1C(=O)C(c2cccnc2)CC12CCN(C(=O)c1cccn1C)CC2` (stereo not drawn): 0.0913%.
On to `Cc1ccc(S(=O)(=O)N2C[C@H]3C[C@H](NC(=O)c4ccn(C)n4)[C@H]3C2)cc1`, for which the Percent Effect was determined as 4.49%.
Take `CN(Cc1ccc(F)cc1)C(=O)NCc1nnc2n1CCCCC2`: the Percent Effect was 5.52%.
In the case of `O=C(Nc1cc(C(F)(F)F)c[nH]c1=O)N1CCCSCC1`, the Percent Effect is 4.65%.
For `c1cc(CN2CCN(Cc3cscn3)CC2)cs1`, the Percent Effect was -2.63%.
With `Cc1noc([C@@H]2C[C@H]3OCC[C@H]3N(S(=O)(=O)c3cccnc3)C2)n1`, the Percent Effect turned out to be 6.79%.
Turning to `CCn1cnnc1C1CCN(C(=O)c2ccccc2OC)CC1`, the Percent Effect was determined as 2.75%.
Turning to `O=C(c1ccccc1-c1ccccc1)N1CCOC2(CNCCOC2)C1` (stereo not drawn), the Percent Effect amounted to 7.99%.
As for `COc1ccc(C(=O)N(C)Cc2cccc(C#N)c2)c(OC)c1OC`, the Percent Effect was 10.9%.
Consider `CNC(=O)[C@@]12CCCN(c3ncccn3)[C@@H]1CN(C(=O)NC(C)C)C2`, for which the Percent Effect is -13.2%.
Turning to `O=C1CC(NCc2ccncc2)CN1Cc1cccc(F)c1` (stereo not drawn), the Percent Effect is 0.392%.
On the same count and under the same terms, next, `CS(=O)(=O)NC[C@@H]1OC[C@H]2CN(C(=O)c3ccc[nH]3)CC[C@H]21`: 3.67%.
On the same count and under the same terms, the same measure for `Cc1nccn1C1CCCN(C(=O)c2cc3ccccc3[nH]2)C1` (stereo not drawn): 1.72%; for `CS(=O)(=O)N1CCC(O)(Cn2c(C3CC3)nc3ccccc3c2=O)CC1`: 2.72%.
